Data on 18 molecules can be found in PubChem BioAssay (NCATS).

Several values for one entry are separate records, joined by “and”; a condition that tells them apart may be missing. Identical values can stand only once. Results filed as inconclusive are left out. Some structures have more than one record in an assay (separate samples or runs), and their calls can disagree. Activity calls are given as the source filed them. Calls come from the whole dose curve; as a rule, active = well fitted curve in the direction sought with a large enough effect; inconclusive = small, poorly fitted or top-dose-only effect, or another doubt; inactive = no such curve, though single readings can be large; an effect the other way counts as inactive or inconclusive.

Assay [1] can be described thus: qHTS Screen of the MIPE 4.0 Collection Against Ewings Sarcoma (RDES) (AID 1259252). Note: nearly all actives have a fitted effect of over 35% in size. Note: potency is the fitted concentration of half-maximal effect. The gist of the method:
(§1)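 Dose series incubated 48 h with cells in RPMI plus 5% FBS, glutamine and penicillin/streptomycin; cell viability then quantified via CellTiter-Glo.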

The nature of assay [2]: qHTS Screen of the MIPE 4.0 Collection Against Ewings Sarcoma (TC71) (AID 1259253). Note: nearly all actives have a fitted effect of over 40% in size. Note: potency is the fitted concentration of half-maximal effect. The method in brief: as §1
Assay [3] is described as follows: qHTS Screen of the MIPE 4.0 Collection Against Ewings Sarcoma (EW8) (AID 1259255). Note: nearly all actives have a fitted effect of over 35% in size. Note: potency is the fitted concentration of half-maximal effect. The gist of the method: as §1
A short description of assay [4]: qHTS Screen of the MIPE 4.0 Collection Against Ewings Sarcoma (TC32) (AID 1259256). Note: nearly all actives have a fitted effect of over 45% in size. Note: potency is the fitted concentration of half-maximal effect. The gist of the method: as §1
The nature of assay [5]: NS1 protein of Zika virus - qHTS assay to identify small molecule inhibitors in human HEK 293 cells (AID 1347053). Note: nearly all actives have a fitted effect of over 55% in size. Note: potency is the fitted concentration of half-maximal effect. The gist of the method:
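TR-FRET signal from two anti-ZIKV NS1 antibodies quantified NS1 in HEK 293 cells 24 h after MR766 infection at MOI = 0.5; compounds were added 1 h before virus. Uninfected cells and infected cells defined the NS1 normalization range.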

Assay [6] in a line: P-glycoprotein substrates identified in KB-8-5-11 adenocarcinoma cell line, qHTS therapeutic library screen (AID 1346987). Note: nearly all actives have a fitted effect of over 65% in size. Note: potency is the fitted concentration of half-maximal effect. The gist of the method: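 Compounds are pinned in dose-response onto KB-8-5-11 cells (500 cells/well, colchicine-free medium) and left 72 h at 37 degree C. CellTiter-Glo luminescence then yields AC50 values.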
The nature of assay [7]: Identifying Small Molecule Inhibitors of Pancreatic Cancer Stem Cells (A2780, Spheroid) (AID 1259357). Note: potency is the fitted concentration of half-maximal effect.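 Note: spheroids pre-formed over 14 days in stem cell medium on hydrogel; compound exposure lasted 48 h before the ATP luminescence read.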 As to conditions: Potency: A2780 spheroid viability. The method in brief: (§2)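 Luminescent ATP readout (CellTiter-Glo) quantifies surviving cells after a 48 h drug incubation. Normalization uses DMSO wells as no inhibition and media-only wells as full inhibition; bortezomib served as positive control.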

Assay [8] can be described thus: Identifying Small Molecule Inhibitors of Pancreatic Cancer Stem Cells (SN12C, Adherent) (AID 1259358).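 Note: cell survival measured after 48 h of compound exposure.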 Note: potency is the fitted concentration of half-maximal effect. The gist of the method: (§3)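 Endpoint: ATP-based luminescence, 48 h drug exposure. Bortezomib at 9.2 uM final as full-kill control; DMSO vehicle as negative control; activity normalized between vehicle and cell-free wells.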
Assay [9] can be described thus: Identifying Small Molecule Inhibitors of Pancreatic Cancer Stem Cells (SN12C, Spheroid) (AID 1259360). Note: potency is the fitted concentration of half-maximal effect. As to conditions: Potency: SN12C spheroid viability. The method in brief: as §2
Assay [10] can be described thus: Identifying Small Molecule Inhibitors of Pancreatic Cancer Stem Cells (A278, Adherent) (AID 1259361).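 Note: viability read after 48 h compound exposure; nearly all actives have a fitted effect of over 35% in size.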 The method in brief: as §3
Assay [11] can be described thus: Identifying Small Molecule Inhibitors of Pancreatic Cancer Stem Cells (Panc1, Spheroid) (AID 1259359).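 Note: potency is the fitted concentration of half-maximal effect; compound exposure lasted 48 h before reading.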 The method in brief: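 After a 4 h attachment period, compounds were pinned into wells and cultures held 48 h under standard incubator conditions. Viability was then measured as CellTiter-Glo luminescence following 10 min at room temperature.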
A short description of assay [12]: P-glycoprotein substrates identified in KB-3-1 adenocarcinoma cell line, qHTS therapeutic library screen (AID 1346986). Note: nearly all actives have a fitted effect of over 60% in size. The method in brief:
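In 1536-well format, 500 cells/well received pinned compound titrations and were incubated 72 h, 5% CO2. Viability was read by CellTiter-Glo; cytotoxic if AC50 < 10 uM and efficacy >50%.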

For `COc1ccc(-n2nc(C(N)=O)c3c2C(=O)N(c2ccc(N4CCCCC4=O)cc2)CC3)cc1`, the Potency entry in [1], in [2], in assay [3], in assay [4] and in [5] was “inactive” throughout.

Regarding `Nc1cccc(-c2cc3c(Oc4cccc(O)c4)ncnc3[nH]2)c1`, the Potency in assay [1] was 2.35 µM (active); in [2], 4.18 µM (active); in assay [3], 3.32 µM (active); in [4], 2.96 µM (active). The Potency result in assay [5] was “inactive”.

Take `Clc1cccc(-n2nnnc2NCc2ccccc2Oc2ccccn2)c1Cl`: the Potency result in assay [1], in assay [2], in assay [3], in assay [4] and in assay [5] was “inactive” in each case.

Consider `CCc1c2c(nc3ccc(O)cc13)-c1cc3c(c(=O)n1C2)COC(=O)[C@]3(O)CC`, for which the Potency in assay [1] was 0.0021 µM (active); in [2] it was 0.0023 µM (active); in assay [3] it was 0.0021 µM (active); in [6], 231 nM (active); in [5], 0.0037 µM (active). Further, in assay [4], the Potency entry was “inactive”.

`O=C(CCCCCCC(=O)Nc1ccc([C@H]2O[C@@H](CSc3nc(-c4ccccc4)c(-c4ccccc4)o3)C[C@@H](c3ccc(CO)cc3)O2)cc1)NO`: the Potency in [1] was 7.43 µM (active); in assay [2] it was 13.2 µM (active); in [3], 4.69 µM (active); in [4], 13.2 µM (active); in assay [6], 11.8 µM (active) and inactive. Further, in assay [5], the Potency entry is “inactive”.

As to `CCS(=O)(=O)c1cccc(-c2cc(C(=O)NC3CCN(C)CC3)c(C)c3[nH]c4ncc(C)cc4c23)c1`, the Potency in assay [1] was 0.743 µM (active); in [2], 3.32 µM (active); in assay [3], 0.118 µM (active); in assay [4] it was 0.235 µM (active); in [5], 13.2 µM (active).

With `CC(C)c1noc(N2CCC(COc3ccc(-c4ccc(S(C)(=O)=O)cc4)nc3)CC2)n1`, the Potency result in [1], in assay [2], in assay [3], in [4], in assay [6] and in [5] was “inactive” in each case.

Turning to `Cc1ccc2nc(NC(=O)CSc3nc4c(c(=O)n3-c3ccccc3)SCC4)sc2c1`, the Potency in assay [1] is 18.7 µM (active); in assay [2], 20.9 µM (active); in assay [3], 16.6 µM (active); in [4], 16.6 µM (active). Also, the Potency result in [5] was “inactive”.

Consider `COc1cccc(-c2ccc(NC(=O)C3=C(C(=O)O)CCC3)c(F)c2)c1`, for which the Potency in [1] is 14.8 µM (active); in [2], 11.8 µM (active); in [3], 9.35 µM (active); in assay [4] it was 16.6 µM (active); in assay [5], 2.09 µM (active).

For the molecule `COc1ccc2c(OCc3nnc4ccc(-c5ccccc5)nn34)ccnc2c1`, the Potency entry in [1], in assay [2], in assay [3], in assay [4], in assay [6] and in assay [5] was “inactive” in each case.

Take `C[C@@H]1CN(CC(=O)Nc2ccc3c(c2)Cc2cccc(-c4cc(=O)cc(N5CCOCC5)o4)c2S3)C[C@H](C)O1`: the Potency is 23.5 µM (active) in assay [1]; 20.9 µM (active) in assay [2]; 23.5 µM (active) in [3]; 18.7 µM (active) in assay [4]; 18.7 µM (active) in [5]. The Potency entry in assay [6] is “inactive”.

Take `O=C1CCC[C@@H]2[C@H]3CCC[N+]4([O-])CCC[C@@H](CN12)[C@@H]34` (some centres not stated): the Potency result in [1], in [2], in assay [3], in assay [4], in [6] and in assay [5] was “inactive” each time.

Turning to `O=C(O)Cn1nnc(-c2cc(N3CCC(Oc4cc(F)ccc4Br)CC3)no2)n1`, the Potency entry in assay [2], in assay [3] and in assay [4] was “inactive” throughout.

As for `Cc1ccc(C(=O)Nc2ccc(CN3CCN(C)CC3)c(C(F)(F)F)c2)cc1C#Cc1cnc2cccnn12`, the Potency is 4.69 µM (active) in assay [2]; 5.9 µM (active) in [3]; 5.9 µM (active) in assay [4]; 14.8 µM (active) in [7]; 16.6 µM (active) in assay [8]; 23.5 µM (active) in [9]. The Potency was 2.09 µM (active) and 3.66 µM (active) in assay [6]; 11.8 µM (active) in assay [5]. Further, the IC50 (viability decrease) in [10] was 5.26 µM (active).

As to `Cc1ccc(C(N)=O)cc1Nc1nccc(-c2cn(C(C)C)c3cnccc23)n1`, the Potency was 8.33 µM (active) in [2], 18.7 µM (active) in assay [3], 16.6 µM (active) in assay [4] and 20600 nM (active) in assay [6]. In assay [8], the Potency result is “inactive”. For the same molecule, the IC50 (viability decrease) in [10] was 8.33 µM (active).

As to `CC(=O)OCC(=O)[C@@]1(O)[C@H](C)C[C@H]2[C@@H]3C=C(C)C4=Cc5c(cnn5-c5ccccc5)C[C@]4(C)[C@@H]3[C@@H](O)C[C@@]21C`, the Potency in [2] is 6.62 µM (active); in [3], 7.43 µM (active); in assay [4] it was 5.9 µM (active); in assay [11] it was 14.8 µM (active); in [9], 20.9 µM (active); in [5], 11.8 µM (active). In addition, the Potency result in [7], in assay [8] and in assay [12] was “inactive” throughout. The IC50 (viability decrease) in [10] is 13.2 µM (active).

Turning to `COc1cccc2c(NCc3ccccc3)nc(-n3c(N)nc4ccccc43)nc12`, the Potency in assay [2] was 8.33 µM (active); in assay [3], 8.33 µM (active); in assay [4], 10.5 µM (active); in [5] it was 9.35 µM (active). The Potency entry in assay [6] was “inactive”.

Consider `N#Cc1c(O)c2c(-c3ccc(-c4ccccc4O)cc3)csc2[nH]c1=O`, for which the figures for the Potency in assay [2], in [3] and in [4] were 18.7 µM (active), 20.9 µM (active) and 23.5 µM (active), respectively. The Potency result in assay [8], in assay [12], in assay [6] and in [5] was “inactive” throughout. Also, in assay [10], the IC50 (viability decrease) result is “inactive”.
